Measurements: the supplement of paper PMC10849652
About 7,900 targets were measured; listed, in parts, are those with a hit and a random draw of the rest. About 0.6% of all pairs of compound and target were hits. Values without a mark were called inactive.

Key:
Assay in all cases: log2 fold change, soluble protein after heating vs DMSO (PISA); higher = thermal stabilisation; K562 cells, 10 uM, 30 min; active = over 0.2 and 3.5 SD of the protein, either way, in both replicates (recomputed)
IRAK-1-4 Inhibitor I = compound: C1COCCN1CCN2C3=CC=CC=C3N=C2NC(=O)C4=CC(=CC=C4)[N+](=O)[O-] [IRAK-1-4 Inhibitor I]
Outline: (§1)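 For each measurement, 10 μM compound was applied for 30 min to K562 cells at 2×10^6 cells/mL. Aliquots were heated for 3 min across 48°C-58°C, pooled, and extracted in PBS with 0.5% NP-40 at 4°C; the supernatant after 21,000xg for 90 min was soluble protein. This was quantified by TMTpro 16plex LC-MS/MS with channel sums equalised, and thermal stability was reported relative to control samples from duplicates, on a log2 fold-change scale.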

ibrutinib = compound: C=CC(=O)N1CCC[C@@H](n2nc(-c3ccc(Oc4ccccc4)cc3)c3c(N)ncnc32)C1 [ibrutinib]
Outline: as §1

[1] = compound: CC(=O)c1cnc2ccc(-c3cc(Cl)c(O)c(Cl)c3)nc2c1N[C@H]1CC[C@H](CN(C)C)CC1
Outline: as §1

ralimetinib = compound: CC(C)(C)Cn1c(N)nc2ccc(-c3[nH]c(C(C)(C)C)nc3-c3ccc(F)cc3)nc21 [ralimetinib]
Outline: as §1

[2] = compound: CC(C)(O)CC(=O)NCCn1ccc2ncnc(Nc3ccc(Oc4cccc(C(F)(F)F)c4)c(Cl)c3)c21
Outline: as §1

[3] = compound: CC(C)C1=C2N=C(C=C(N2N=C1)NCC3=CC=CC=C3)NCCCCCCN
Outline: as §1

[4] = compound: CC(C)C[C@@H](C=O)NC(=O)[C@H](CC(C)C)NC(=O)[C@H](CC(C)C)NC(=O)OCc1ccccc1
Outline: as §1

pinometostat = compound: CC(C)N(C[C@H]1O[C@@H](n2cnc3c(N)ncnc32)[C@H](O)[C@@H]1O)[C@H]1C[C@@H](CCc2nc3cc(C(C)(C)C)ccc3[nH]2)C1 [pinometostat]
Outline: as §1

[5] = compound: CC1=C(C(CC(=O)N1)C2=CC=C(C=C2)C(F)(F)F)C(=O)NC3=C(C=C4C(=C3)C=NN4)F
Outline: as §1

[6] = compound: CC1=C(C2=C(C=C1)C(=O)C3=CC=CC=C3N2CCCN)C
Outline: as §1

[7] = compound: CC1=C(C=C(C=C1)NC(=O)C2=CC(=CC=C2)C(C)(C)C#N)NC3=CC4=C(C=C3)N=CN(C4=O)C
Outline: as §1

[8] = compound: CC1=C(C=C(C=C1)NC(=O)C2=CC(=CC=C2)N(C)C)NC(=O)C3=CC=C(C=C3)O
Outline: as §1

[9] = compound: CC1=CC=C(C=C1)SC2=C3C=C(SC3=CN=C2)C(=O)N
Outline: as §1

[10] = compound: CC1=NC(=CC=C1)C2=C(N=C(N2)C(C)(C)C)C3=CC4=NC=CN=C4C=C3
Outline: as §1

Nexturastat A = compound: CCCCN(Cc1ccc(C(=O)NO)cc1)C(=O)Nc1ccccc1 [Nexturastat A]
Outline: as §1

vemurafenib = compound: CCCS(=O)(=O)Nc1ccc(F)c(C(=O)c2c[nH]c3ncc(-c4ccc(Cl)cc4)cc23)c1F [vemurafenib]
Outline: as §1

[11] = compound: CCCS(=O)(=O)Nc1ccc(F)c(C(=O)c2c[nH]c3ncc(Cl)cc23)c1F
Outline: as §1

[12] = compound: CCCc1cc(C)[nH]c(=O)c1CNC(=O)c1cc(-c2ccnc(N3CCN(C)CC3)c2)cc2c1cnn2C(C)C
Outline: as §1

givinostat = compound: CCN(CC)Cc1ccc2cc(COC(=O)Nc3ccc(C(=O)NO)cc3)ccc2c1 [givinostat]
Outline: as §1

barasertib = compound: CCN(CCCOc1ccc2c(Nc3cc(CC(=O)Nc4cccc(F)c4)[nH]n3)ncnc2c1)CCOP(=O)(O)O [barasertib]
Outline: as §1

Chain of UniProt P54709 (P54709 whole entry, looked up): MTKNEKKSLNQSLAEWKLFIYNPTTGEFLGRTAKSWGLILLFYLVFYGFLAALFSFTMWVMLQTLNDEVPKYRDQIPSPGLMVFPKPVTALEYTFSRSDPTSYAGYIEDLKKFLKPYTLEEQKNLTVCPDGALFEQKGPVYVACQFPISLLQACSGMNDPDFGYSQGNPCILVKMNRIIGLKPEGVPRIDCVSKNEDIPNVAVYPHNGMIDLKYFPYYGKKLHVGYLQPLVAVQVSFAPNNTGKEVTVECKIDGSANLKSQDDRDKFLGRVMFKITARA
Chain of UniProt Q14137 (Q14137 whole entry, looked up): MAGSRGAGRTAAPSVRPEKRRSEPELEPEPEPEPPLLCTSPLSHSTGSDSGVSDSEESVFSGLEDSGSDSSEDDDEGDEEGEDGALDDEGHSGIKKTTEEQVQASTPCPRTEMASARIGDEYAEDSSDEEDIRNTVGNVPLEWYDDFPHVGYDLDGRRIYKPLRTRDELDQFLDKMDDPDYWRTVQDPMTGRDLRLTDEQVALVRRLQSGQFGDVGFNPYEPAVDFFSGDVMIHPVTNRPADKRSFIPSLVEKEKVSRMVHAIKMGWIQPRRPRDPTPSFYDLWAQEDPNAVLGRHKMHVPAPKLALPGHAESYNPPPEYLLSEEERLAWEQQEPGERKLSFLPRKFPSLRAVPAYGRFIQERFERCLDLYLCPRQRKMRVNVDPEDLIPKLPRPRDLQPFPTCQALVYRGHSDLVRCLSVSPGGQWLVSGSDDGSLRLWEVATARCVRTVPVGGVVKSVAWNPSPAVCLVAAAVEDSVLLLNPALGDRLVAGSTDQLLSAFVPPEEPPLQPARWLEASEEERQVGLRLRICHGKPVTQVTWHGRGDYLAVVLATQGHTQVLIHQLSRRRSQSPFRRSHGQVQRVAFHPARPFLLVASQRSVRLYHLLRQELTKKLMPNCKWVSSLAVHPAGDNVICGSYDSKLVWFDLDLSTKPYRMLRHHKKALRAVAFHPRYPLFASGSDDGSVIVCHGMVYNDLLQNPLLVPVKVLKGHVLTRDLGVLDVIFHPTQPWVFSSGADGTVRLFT
Chain of UniProt Q9NUQ2 (Q9NUQ2 whole entry, looked up): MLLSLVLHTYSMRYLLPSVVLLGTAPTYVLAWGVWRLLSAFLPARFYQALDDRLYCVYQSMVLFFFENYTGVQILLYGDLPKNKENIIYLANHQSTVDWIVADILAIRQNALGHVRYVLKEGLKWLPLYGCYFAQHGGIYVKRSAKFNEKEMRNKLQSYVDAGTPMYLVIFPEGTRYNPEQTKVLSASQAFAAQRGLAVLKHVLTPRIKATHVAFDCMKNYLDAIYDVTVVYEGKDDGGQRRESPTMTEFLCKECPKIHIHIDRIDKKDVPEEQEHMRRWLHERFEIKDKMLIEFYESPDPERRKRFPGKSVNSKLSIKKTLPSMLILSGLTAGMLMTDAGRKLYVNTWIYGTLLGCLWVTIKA
Chain of UniProt P30837 (P30837 whole entry, looked up): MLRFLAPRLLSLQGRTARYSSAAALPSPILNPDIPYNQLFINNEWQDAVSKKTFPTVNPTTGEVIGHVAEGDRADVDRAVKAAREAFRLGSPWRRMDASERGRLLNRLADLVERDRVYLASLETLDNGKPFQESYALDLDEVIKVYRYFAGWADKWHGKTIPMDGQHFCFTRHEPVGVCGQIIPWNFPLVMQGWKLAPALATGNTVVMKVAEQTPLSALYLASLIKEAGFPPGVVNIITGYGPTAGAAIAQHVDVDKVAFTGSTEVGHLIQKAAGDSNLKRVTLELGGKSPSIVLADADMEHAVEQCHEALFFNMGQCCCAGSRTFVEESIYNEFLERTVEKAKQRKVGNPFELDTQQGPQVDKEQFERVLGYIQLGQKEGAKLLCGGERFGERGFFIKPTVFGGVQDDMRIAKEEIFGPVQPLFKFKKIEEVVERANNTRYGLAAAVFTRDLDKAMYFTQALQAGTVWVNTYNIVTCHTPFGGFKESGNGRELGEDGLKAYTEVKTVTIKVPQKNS
Chain of UniProt Q96GS6 (Q96GS6 whole entry, looked up): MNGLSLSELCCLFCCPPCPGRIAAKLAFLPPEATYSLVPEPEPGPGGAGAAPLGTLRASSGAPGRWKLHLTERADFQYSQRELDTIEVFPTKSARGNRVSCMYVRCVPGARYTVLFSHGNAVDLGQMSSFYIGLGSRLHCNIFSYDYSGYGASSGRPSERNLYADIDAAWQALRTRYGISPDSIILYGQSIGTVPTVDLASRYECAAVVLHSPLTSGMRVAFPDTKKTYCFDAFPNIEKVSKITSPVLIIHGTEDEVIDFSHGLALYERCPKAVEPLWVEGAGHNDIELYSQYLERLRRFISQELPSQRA
Chain of UniProt Q9UII2 (Q9UII2 whole entry, looked up): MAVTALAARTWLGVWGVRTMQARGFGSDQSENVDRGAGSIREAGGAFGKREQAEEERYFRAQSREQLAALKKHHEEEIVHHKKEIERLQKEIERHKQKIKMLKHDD
Chain of UniProt Q14457 (Q14457 whole entry, looked up): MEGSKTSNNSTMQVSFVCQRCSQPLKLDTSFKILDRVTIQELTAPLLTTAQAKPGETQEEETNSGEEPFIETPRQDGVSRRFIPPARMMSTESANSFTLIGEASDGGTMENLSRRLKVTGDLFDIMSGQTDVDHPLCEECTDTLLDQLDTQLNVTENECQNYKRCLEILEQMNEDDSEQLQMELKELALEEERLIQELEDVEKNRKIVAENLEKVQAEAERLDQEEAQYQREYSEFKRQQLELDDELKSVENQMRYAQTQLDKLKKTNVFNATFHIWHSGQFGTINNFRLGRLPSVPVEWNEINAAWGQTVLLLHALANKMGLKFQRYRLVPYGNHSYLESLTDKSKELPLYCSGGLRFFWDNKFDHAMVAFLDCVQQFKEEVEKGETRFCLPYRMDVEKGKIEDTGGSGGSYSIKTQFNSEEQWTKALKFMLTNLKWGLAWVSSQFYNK
Chain of UniProt O14965 (O14965 whole entry, looked up): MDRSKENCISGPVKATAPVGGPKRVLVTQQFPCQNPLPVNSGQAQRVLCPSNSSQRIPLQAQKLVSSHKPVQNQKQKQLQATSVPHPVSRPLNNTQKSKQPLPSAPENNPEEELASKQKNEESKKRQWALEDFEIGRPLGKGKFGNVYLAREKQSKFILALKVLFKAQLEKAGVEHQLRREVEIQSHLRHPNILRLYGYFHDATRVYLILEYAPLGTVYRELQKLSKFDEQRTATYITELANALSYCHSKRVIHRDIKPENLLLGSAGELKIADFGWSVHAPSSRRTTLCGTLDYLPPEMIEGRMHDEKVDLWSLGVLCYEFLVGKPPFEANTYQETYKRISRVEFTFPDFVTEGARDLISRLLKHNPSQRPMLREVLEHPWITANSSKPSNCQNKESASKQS

Target | log2 fold change (IRAK-1-4 Inhibitor I) | log2 fold change (ibrutinib) | log2 fold change [1] | log2 fold change (ralimetinib) | log2 fold change [2] | log2 fold change [3] | log2 fold change [4] | log2 fold change (pinometostat) | log2 fold change [5] | log2 fold change [6] | log2 fold change [7] | log2 fold change [8] | log2 fold change [9] | log2 fold change [10] | log2 fold change (Nexturastat A) | log2 fold change (vemurafenib) | log2 fold change [11] | log2 fold change [12] | log2 fold change (givinostat) | log2 fold change (barasertib)
ALDH1B1 (UniProt P30837) | 0.051 | 0.031 | -0.009 | -0.004 | -0.072 | 0.132 | -0.01 | -0.022 | -0.054 | 0.221 | 0.054 | 0.008 | 0.128 | 0.017 | -0.104 | 0.011 | 0.032 | -0.016 | 0.032 | -0.001
ATP1B3 (UniProt P54709) | 0.025 | 0.043 | -0.03 | -0.036 | 0.01 | 0.154 | -0.008 | -0.056 | -0.012 | -0.032 | 0 | -0.015 | -0.02 | 0.046 | -0.065 | 0.005 | -0.036 | -0.018 | -0.055 | -0.021
BOP1 (UniProt Q14137) | -0.039 | 0.01 | -0.083 | 0.041 | 0.119 | -0.068 | 0.031 | 0.021 | 0.01 | -0.078 | -0.06 | 0.007 | 0.015 | 0.023 | 0.162 | 0.047 | -0.006 | 0.055 | 0.09 | -0.054
AURKA (UniProt O14965) | -0.05 | 0.193 | 0.914 (active) | 0.062 | -0.056 | -0.128 | 0.16 | 0.033 | 0.001 | 0.059 | -0.008 | -0.041 | -0.011 | -0.036 | 0.096 | -0.026 | 0.006 | 0.01 | 0.257 | 0.114
ATP5IF1 (UniProt Q9UII2) | 0.121 | 0.012 | 0.018 | -0.1 | 0.099 | 0.056 | -0.048 | -0.06 | 0.009 | -0.006 | -0.035 | 0.009 | -0.005 | 0.021 | -0.041 | -0.078 | -0.043 | -0.022 | -0.005 | 0.026
AGPAT5 (UniProt Q9NUQ2) | 0.047 | 0.003 | 0.062 | -0.037 | 0.03 | -0.163 | 0.002 | 0.007 | -0.001 | 0.021 | -0.02 | -0.009 | 0.012 | -0.068 | -0.061 | 0.008 | 0.095 | -0.088 | -0.05 | 0.015
ABHD17A isoform 2 (UniProt Q96GS6) | 0.076 | 0.001 | -0.042 | -0.034 | -0.078 | -0.126 | 0.062 | 0.079 | -0.042 | 0.077 | -0.004 | -0.031 | 0.035 | -0.068 | 0.034 | -0.039 | -0.032 | -0.021 | -0.313 | 0.016
BECN1 (UniProt Q14457) | -0.003 | -0.018 | 0.003 | -0.004 | -0.011 | -0.031 | -0.015 | -0.032 | -0.058 | 0.084 | -0.04 | 0.029 | 0 | 0.04 | 0.015 | 0.055 | -0.01 | -0.024 | -0.018 | -0.012
